Assay results: ChEMBL document CHEMBL1961873, “Compounds: GSK PKIS; Assays: Nanosyn kinase panel” (2012)

Each molecule was assayed against T1, MAP/microtubule affinity-regulating kinase 4 (Homo sapiens) (UniProt Q96L34). Settings: at 1 µM.
T1 sequence (whole entry): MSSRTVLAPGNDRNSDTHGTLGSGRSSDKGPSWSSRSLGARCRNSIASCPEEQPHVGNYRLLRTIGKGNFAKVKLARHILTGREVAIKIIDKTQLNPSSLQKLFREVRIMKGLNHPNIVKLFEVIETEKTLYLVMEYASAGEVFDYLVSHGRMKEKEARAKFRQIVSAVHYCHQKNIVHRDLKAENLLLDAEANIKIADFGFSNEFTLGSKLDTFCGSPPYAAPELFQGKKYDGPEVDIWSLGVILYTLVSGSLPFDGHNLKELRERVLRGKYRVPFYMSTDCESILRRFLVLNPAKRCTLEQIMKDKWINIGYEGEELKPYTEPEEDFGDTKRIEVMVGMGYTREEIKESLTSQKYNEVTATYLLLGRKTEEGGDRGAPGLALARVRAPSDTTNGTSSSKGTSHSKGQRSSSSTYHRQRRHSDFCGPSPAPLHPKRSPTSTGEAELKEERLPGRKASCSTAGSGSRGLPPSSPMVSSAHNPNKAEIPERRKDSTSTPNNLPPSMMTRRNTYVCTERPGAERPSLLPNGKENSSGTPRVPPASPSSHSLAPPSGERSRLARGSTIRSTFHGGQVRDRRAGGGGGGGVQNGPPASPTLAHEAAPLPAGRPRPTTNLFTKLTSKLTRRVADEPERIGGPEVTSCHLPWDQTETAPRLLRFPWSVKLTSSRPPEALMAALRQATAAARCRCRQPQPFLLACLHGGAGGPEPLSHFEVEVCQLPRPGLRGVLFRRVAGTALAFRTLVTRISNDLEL

SMILES | inhibition [%]
CCc1nn2ncccc2c1-c1ccnc(NC2CC2)n1 | 2.34
COC(=O)c1sc(-n2cnc3cc(OC)c(OC)cc32)cc1OCc1ccccc1C(F)(F)F | 4.85
[O-][S+]1CCN(Cc2ccc(-c3ccc4ncnc(Nc5ccc(OCc6cccc(F)c6)c(Cl)c5)c4c3)o2)CC1 | 3.99
CCn1c(-c2nonc2N)nc2c(C#CC(C)(C)O)ncc(OC3CCNCC3)c21 | 62.1
CC(C)(CO)CNC(=O)c1ccc2c(c1)/C(=N/Nc1ccc(S(N)(=O)=O)cc1)C(=O)N2 | 42.6
CCCN1CCC(c2ccc(Nc3nc(Nc4cc(F)ccc4C(N)=O)c4cc[nH]c4n3)c(OC)c2)CC1 | 42.6
COc1ccc(-c2cc(-c3c[nH]nc3-c3ccccn3)ccn2)cc1 | 2.28
COc1ccc(-c2cc3c(N)ncnc3o2)cc1 | 1.62
COC(=O)Nc1nc2ccc(S(=O)(=O)c3ccc(NC(=O)Nc4cc(C(F)(F)F)ccc4F)cc3)cc2[nH]1 | 1.06
Fc1ccc(-c2nn3ccccc3c2-c2ccncc2)cc1 | -0.34
CN1CCC(n2cnc(-c3ccc(F)cc3)c2-c2ccnc(N)n2)CC1 | 0.48
COc1cccc(-n2ncc3c(N/N=C/c4ccc(F)cc4)ncnc32)c1 | 2.4
Fc1cccc(COc2ccc(Nc3ncnc4sc(-c5ccco5)cc34)cc2Cl)c1 | 3.94
Fc1ccc(-c2cc(-c3c[nH]nc3-c3ccccn3)ccn2)cc1 | 1.84
CCCN(CCS(C)(=O)=O)Cc1ccc(-c2ccc3ncnc(Nc4ccc(OCc5cccc(F)c5)c(Cl)c4)c3c2)o1 | -0.36
COc1cccc(-c2c[nH]c3c(N/N=C/c4ccncc4)ncnc23)c1 | 7.5
CC1=C(C(=O)Nc2cc(Cl)c3[nH]ncc3c2)C(c2ccc(C(F)(F)F)cc2)CC(=O)N1 (stereo not drawn) | 3.1

SMILES | inhibition [%]
CS(=O)(=O)CCNCc1coc(-c2ccc3ncnc(Nc4ccc(OCc5ccccc5)cc4)c3c2)c1 | 1.07
CCn1c(-c2nonc2N)nc2cnc(Oc3cccc(NC(=O)c4ccc(N(C)C)cc4)c3)cc21 | 3.87
CNC(=O)c1cc(-c2ccc(F)cc2)cc(-c2ccc(S(=O)(=O)N3CCCC3)cc2)c1N | 1.19
O=S(=O)(CCNCc1ccc(-c2ccc3ncnc(Nc4ccc(OCc5cccc(F)c5)c(Cl)c4)c3c2)o1)c1ccccc1 | 2.5
N#Cc1c(NC(=O)c2ccc(F)cc2)sc2c1CCCC2 | 1.29
CNC(=O)c1cccc(C#Cc2cncnc2Nc2ccc(OCc3cccc(F)c3)c(Cl)c2)c1 | 0.31
CCn1c(-c2nonc2N)nc2c(C#CC(C)(C)O)nc(OC[C@H](N)c3ccccc3)cc21 | 18.4
Nc1ncc(-c2cccc(S(N)(=O)=O)c2)c2scc(-c3ccc(F)c(Cl)c3)c12 | 5.58
c1ccc(COc2ccc(Nc3ncnc4ccc(-c5ccco5)cc34)cc2)cc1 | 1.77
N#Cc1c(NC(=O)CN2CCOCC2)sc2c1CCCC2 | 1.29
NS(=O)(=O)c1ccc(N/N=C2\C(=O)Nc3ccc4ncccc4c32)cc1 | 52
O=C(O[C@H]1CN[C@H](C#Cc2cc3ncnc(Nc4ccc(Cc5ccccc5)cc4)c3s2)C1)N1CCOCC1 | 0.44
CC(=O)Nc1cccc(C#Cc2cncnc2Nc2ccc(OCc3cccc(F)c3)c(Cl)c2)c1 | 0.69
Cc1cccc(Nc2ncc(-c3ccccc3)o2)c1 | 6.57
FC(F)(F)c1cccc(-c2nn3ncccc3c2-c2ccnc(Nc3ccc4c(c3)OCCO4)n2)c1 | 1.99
CCNC(=O)O[C@H]1CN[C@H](C#Cc2cc3ncnc(Nc4ccc(OCc5cccc(F)c5)c(Cl)c4)c3s2)C1 | 1.97
CNC(=O)c1cncc(/C=C/c2ccccc2Cl)c1 | 2.25

What follows are molecules tested against Maternal embryonic leucine zipper kinase (Homo sapiens) (UniProt Q14680). Settings: at 0.1 µM.
Maternal embryonic leucine zipper kinase (Homo sapiens), sequence (Q14680 whole entry, looked up): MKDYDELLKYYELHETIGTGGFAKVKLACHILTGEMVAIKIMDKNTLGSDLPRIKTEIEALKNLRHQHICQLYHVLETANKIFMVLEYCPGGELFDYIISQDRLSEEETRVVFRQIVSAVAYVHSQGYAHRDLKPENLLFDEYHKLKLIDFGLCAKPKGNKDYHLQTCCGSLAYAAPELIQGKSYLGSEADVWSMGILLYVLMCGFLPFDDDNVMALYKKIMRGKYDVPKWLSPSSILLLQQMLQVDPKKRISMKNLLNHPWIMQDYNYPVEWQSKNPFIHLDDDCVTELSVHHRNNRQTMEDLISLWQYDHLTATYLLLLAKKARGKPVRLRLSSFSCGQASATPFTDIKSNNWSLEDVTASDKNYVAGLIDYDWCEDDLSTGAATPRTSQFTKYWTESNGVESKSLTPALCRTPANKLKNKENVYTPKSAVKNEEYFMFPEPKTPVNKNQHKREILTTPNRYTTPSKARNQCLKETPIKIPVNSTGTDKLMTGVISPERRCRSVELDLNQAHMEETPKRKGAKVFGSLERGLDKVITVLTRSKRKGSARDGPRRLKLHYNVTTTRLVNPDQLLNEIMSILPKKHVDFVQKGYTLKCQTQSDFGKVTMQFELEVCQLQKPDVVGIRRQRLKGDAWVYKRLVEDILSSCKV

SMILES | inhibition [%]
CCc1nn2ncccc2c1-c1ccnc(NC2CC2)n1 | 2.14
COC(=O)c1sc(-n2cnc3cc(OC)c(OC)cc32)cc1OCc1ccccc1C(F)(F)F | 4.31
[O-][S+]1CCN(Cc2ccc(-c3ccc4ncnc(Nc5ccc(OCc6cccc(F)c6)c(Cl)c5)c4c3)o2)CC1 | 7.16
CCn1c(-c2nonc2N)nc2c(C#CC(C)(C)O)ncc(OC3CCNCC3)c21 | 21.2
CC(C)(CO)CNC(=O)c1ccc2c(c1)/C(=N/Nc1ccc(S(N)(=O)=O)cc1)C(=O)N2 | 18.8
CCCN1CCC(c2ccc(Nc3nc(Nc4cc(F)ccc4C(N)=O)c4cc[nH]c4n3)c(OC)c2)CC1 | 21.7
COc1ccc(-c2cc(-c3c[nH]nc3-c3ccccn3)ccn2)cc1 | 3.77
COc1ccc(-c2cc3c(N)ncnc3o2)cc1 | -3.33
COC(=O)Nc1nc2ccc(S(=O)(=O)c3ccc(NC(=O)Nc4cc(C(F)(F)F)ccc4F)cc3)cc2[nH]1 | 1.64
Fc1ccc(-c2nn3ccccc3c2-c2ccncc2)cc1 | 3.07
CN1CCC(n2cnc(-c3ccc(F)cc3)c2-c2ccnc(N)n2)CC1 | 2.15
COc1cccc(-n2ncc3c(N/N=C/c4ccc(F)cc4)ncnc32)c1 | 2.6
Fc1cccc(COc2ccc(Nc3ncnc4sc(-c5ccco5)cc34)cc2Cl)c1 | 5.07
Fc1ccc(-c2cc(-c3c[nH]nc3-c3ccccn3)ccn2)cc1 | 0.52
CCCN(CCS(C)(=O)=O)Cc1ccc(-c2ccc3ncnc(Nc4ccc(OCc5cccc(F)c5)c(Cl)c4)c3c2)o1 | 3.57
COc1cccc(-c2c[nH]c3c(N/N=C/c4ccncc4)ncnc23)c1 | 0.82
CC1=C(C(=O)Nc2cc(Cl)c3[nH]ncc3c2)C(c2ccc(C(F)(F)F)cc2)CC(=O)N1 (stereo not drawn) | 5.47

SMILES | inhibition [%]
CS(=O)(=O)CCNCc1coc(-c2ccc3ncnc(Nc4ccc(OCc5ccccc5)cc4)c3c2)c1 | 3.52
CCn1c(-c2nonc2N)nc2cnc(Oc3cccc(NC(=O)c4ccc(N(C)C)cc4)c3)cc21 | 8.41
CNC(=O)c1cc(-c2ccc(F)cc2)cc(-c2ccc(S(=O)(=O)N3CCCC3)cc2)c1N | 4.19
O=S(=O)(CCNCc1ccc(-c2ccc3ncnc(Nc4ccc(OCc5cccc(F)c5)c(Cl)c4)c3c2)o1)c1ccccc1 | 5.2
N#Cc1c(NC(=O)c2ccc(F)cc2)sc2c1CCCC2 | 0.18
CNC(=O)c1cccc(C#Cc2cncnc2Nc2ccc(OCc3cccc(F)c3)c(Cl)c2)c1 | -3.3
CCn1c(-c2nonc2N)nc2c(C#CC(C)(C)O)nc(OC[C@H](N)c3ccccc3)cc21 | 17.7
Nc1ncc(-c2cccc(S(N)(=O)=O)c2)c2scc(-c3ccc(F)c(Cl)c3)c12 | 5.13
c1ccc(COc2ccc(Nc3ncnc4ccc(-c5ccco5)cc34)cc2)cc1 | 0.14
N#Cc1c(NC(=O)CN2CCOCC2)sc2c1CCCC2 | 3.07
NS(=O)(=O)c1ccc(N/N=C2\C(=O)Nc3ccc4ncccc4c32)cc1 | 50.3
O=C(O[C@H]1CN[C@H](C#Cc2cc3ncnc(Nc4ccc(Cc5ccccc5)cc4)c3s2)C1)N1CCOCC1 | 0.46
CC(=O)Nc1cccc(C#Cc2cncnc2Nc2ccc(OCc3cccc(F)c3)c(Cl)c2)c1 | 1.32
Cc1cccc(Nc2ncc(-c3ccccc3)o2)c1 | 3.78
FC(F)(F)c1cccc(-c2nn3ncccc3c2-c2ccnc(Nc3ccc4c(c3)OCCO4)n2)c1 | 1.43
CCNC(=O)O[C@H]1CN[C@H](C#Cc2cc3ncnc(Nc4ccc(OCc5cccc(F)c5)c(Cl)c4)c3s2)C1 | 4.18
CNC(=O)c1cncc(/C=C/c2ccccc2Cl)c1 | 0.11
